From publication PMC5540273 (PLoS ONE, 2017)
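Note: kd values determined as follow-up on hits from a single-replicate KINOMEscan panel screen.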

These molecules were tested on KIT.
For `O=C(Nc1n[nH]c2nc(-c3ccco3)c(Br)cc12)c1ccc(CN2CCCC2)cc1.O=C(O)[C@H](O)[C@@H](O)C(=O)O` [SB-742352], the Kd was 66 nM. With `Cn1cc(-c2ccc3c(c2)CCN3C(=O)Cc2cccc(C(F)(F)F)c2)c2c(N)ncnc21` [GSK2606414] the Kd was 5200 nM. In the case of `O=C(Nc1ccccc1)Nc1ccc(Oc2ccc3nccn3n2)cc1`, the Kd is reported as 99 nM. For `COc1cc2c(Nc3cccc(NC(=O)c4ccccc4)c3)ncnc2cc1OCCCN1CCOCC1` [GSK223810], the Kd was 300 nM. `Cn1ccc2ncnc(Oc3ccc(NC(=O)Nc4cccnc4)c(Cl)c3)c21` was tested, and the Kd was 47 nM. In the case of `COc1ccc(NC(=O)Nc2ccc(C)c(-c3ccc(C(=O)Nc4ccncc4)cc3)c2)cc1` [GSK1398475], the Kd is reported as 44 nM. Molecule `Cc1ccc(NC(=O)c2cccc(C#N)c2)cc1-c1ccc(C(=O)Nc2ccncc2)cc1` [GSK1398463] has a Kd of 310 nM.
